Shown are actives, neighbours in structure and some others; about 2.3% of the full set was active somewhere.
JMJD2E inh – inhibitors of human JMJD2E histone demethylase; JMJD2E catalytic domain, FDH-coupled NADH fluorescence (FDH is formaldehyde dehydrogenase); 1.6% of 230,000 active; Potency, µM (series often up to 57.1 µM), hits mostly inhibitors; B2RXH2; active = well fitted inhibition curve with a large enough effect, not every such curve was filed as active; inconclusive = small, poorly fitted or top-dose-only effect, or another doubt; inactive = no such curve, though single readings can be large or run the other way; note: nearly all actives have a fitted effect of over 50% in size
Target sequence (B2RXH2 1-337 limits assumed): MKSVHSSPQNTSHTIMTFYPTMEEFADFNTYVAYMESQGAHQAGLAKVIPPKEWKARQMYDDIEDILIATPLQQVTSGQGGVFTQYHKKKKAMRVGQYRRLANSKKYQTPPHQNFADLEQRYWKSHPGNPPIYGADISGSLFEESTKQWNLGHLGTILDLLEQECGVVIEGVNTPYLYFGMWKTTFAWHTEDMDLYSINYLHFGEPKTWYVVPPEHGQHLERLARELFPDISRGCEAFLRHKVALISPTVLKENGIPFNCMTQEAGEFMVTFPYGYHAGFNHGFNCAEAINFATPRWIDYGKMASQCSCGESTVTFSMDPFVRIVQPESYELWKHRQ
HttQ103 aggreg – mutant huntingtin aggregation inhibition; PC12 HttQ103-GFP aggregates, Acumen cytometry, 40 h; Potency, µM (titrated, usually from 46.1 µM), usual class: inhibitors; 1.1% of 220,000 active; AID 1688; note: nearly all actives have a fitted effect of over 60% in size
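Inducible Q103 Huntingtin exon 1–GFP PC12 line, 1500 cells/well in phenol red free DMEM with 5% equine and 5% calf serum. Tebufenozide 100 nM induced expression; compounds titrated; aggregates quantified by cytometry.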
VDR inh – inhibitors of human vitamin D receptor; AID 504847; P11473; Potency, µM, hits mostly inhibitors; 0.93% of 400,000 active; VDR-SRC2-3 peptide fluorescence polarization, 2 h
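Inhibition of the VDR/SRC2-3 peptide interaction is quantified by fluorescence polarization. Compounds (23 nl, pintool) incubate with the reagents for 2 hours at ambient room temperature.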
HTT ATP protect – Huntington cell model cytoprotection by ATP luminescence. PC12 HTT-Q103 induced, cytoprotection, ATP luminescence, 40 h. Potency, µM (top dose mostly 56.4 µM), usual class: activators. 0.14% of 230,000 active. AID 1471; note: nearly all actives have a fitted effect of over 45% in size
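Readout: ATPlite luminescence (ATP level). Model: stable PC12, inducible Htt exon1 Q103-GFP. Inducer: tebufenozide, 100 nM final. Compounds: dose series. No G418 in medium.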
FBPA coupling cs – coupling enzyme interference in Giardia aldolase counter-screen; coupling enzyme system counterscreen, AmpLite Red fluorescence; activity change, negative = inhibition, % at 58.2 µM, hits read low; 0.67% of 290,000 active; AID 2472; in the data active = activity change below about -30%
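Counterscreen lacking aldolase: glyceraldehyde-3-phosphate coupling-enzyme reagent preincubated 10 min at RT with compound (at 57.5 uM final), then substrate/coupling system with AmpLite Red added; fluorescence read at 525/598 nm after 20 min RT.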
GoLoco inh red – inhibitors of human Gai1-RGS12 GoLoco interaction (red fluorophore). Gai1:RGS12 GoLoco peptide FP, rhodamine, 10 min. 0.44% of 230,000 active. P63096. Potency, µM (top dose mostly 61.6 µM), most hits filed as inhibitors. AID 880; active = well fitted inhibition curve with a large enough effect, not every such curve was filed as active; inactive = no such curve, though single readings can be large or run the other way; note: nearly all actives have a fitted effect of over 30% in size
Hits are given with their value; . = inactive; ? = inconclusive; / = no result shown; [ ] = dose if it differs, or a comment. Unless noted, calls come from the whole dose curve; as a rule, active = well fitted curve in the direction sought with a large enough effect; inconclusive = small, poorly fitted or top-dose-only effect, or another doubt; inactive = no such curve, though single readings can be large; an effect the other way counts as inactive or inconclusive.

SMILES	JMJD2E inh	HttQ103 aggreg	VDR inh	HTT ATP protect	FBPA coupling cs	GoLoco inh red
C[C@H](CCCC(C)(C)O)[C@H]1CC[C@H]2[C@@H]3CC=C4C[C@@H](O)CC[C@]4(C)[C@H]3CC[C@]12C	/	.	.	.	/	/
CCNC(=S)N(CCCO)Cc1cc2cc3c(cc2[nH]c1=O)OCCO3	/	/	.	/	.	/
CN(C1CCCCC1)S(=O)(=O)c1ccc(S(=O)(=O)N2CCCC2)cc1	.	.	.	.[10 µM]	.	.
O=C(NC1CCCCC1)C(c1ccc(F)cc1)N(Cc1ccco1)C(=O)CN1C(=O)c2ccccc2S1(=O)=O (stereo unspecified)	.	22.4µM	.	.[10 µM]	.	.
O=C(Nc1nc(-c2ccccn2)cs1)c1ccc(Br)s1	?	1.3µM	.	.	.	.
COc1ccccc1NC(=O)CCC(=O)O	.	.	.	.[10 µM]	.	.
Cc1cc(C)n2nc(SCc3nnc(SCCCCl)o3)nc2n1	.	.	.	.	.	.
CCCCN(CC)CCNC(=S)Nc1ccc2nc(N3CCN(C)CC3)cc(C)c2c1	/	/	.	/	.	/
COc1ccccc1Nc1n[nH]c(=S)s1	20µM	.	?	.	.	.
C=CC(C)n1c(Br)nc2c1c(=O)[nH]c(=O)n2C (stereo unspecified)	.	.	.	.	.	.
O=C(Cc1ccccc1)Oc1coc(CSc2ncccn2)cc1=O	.	.	.	.	.	.
CCOCCCNC(=O)c1c(N)n(-c2ccc3c(c2)OCO3)c2nc3ccccc3nc12	?	.[9.22 µM]	.	.[10 µM]	-35	.
O=[N+]([O-])c1ccc(C[n+]2ccc(Cc3ccccc3)cc2)cc1	?	.	.	.	-42	.
Cc1c(NC(=S)N/N=C/c2ccc([N+](=O)[O-])cc2O)c(=O)n(-c2ccccc2)n1C	10µM	.[9.22 µM]	.	.[10 µM]	.	.
Cc1ccc(-c2[nH]ncc2/C=N/n2c(COc3ccccc3)nc3ccccc3c2=O)cc1	.	.	.	.[10 µM]	.	.
COC(=O)c1c(-c2cccs2)csc1NC(=O)COc1c(C)ccc(C)c1C	/	/	22µM	/	/	/
O=C(/C=C/c1ccc(O)c(O)c1)OC(Cc1ccc(O)c(O)c1)C(=O)O (stereo unspecified)	4µM	/	.	?	.	.
O=C1CC(c2ccco2)CC(O)=C1C=Nc1cc(Cl)ccc1O (stereo unspecified)	28µM	.	.	.	.	.
O=C(NCCc1ccccc1)C1CCN(S(=O)(=O)c2ccc(-n3cnnn3)cc2)CC1	.	2.8µM	.	.	.	.
CC12CCC=CC1C(c1ccc3ccccc3c1C=Cc1ccccc1)N(Cc1ccccc1)C2=O (stereo unspecified)	/	/	.	/	.	/
CCN(c1ccccc1)S(=O)(=O)c1ccc(NC(=O)c2cc(=O)c3cc(C)cc(C)c3o2)cc1	/	/	.	/	/	/
CCN1C(=O)C2C(C1=O)N1C(c3ccccc3)C3C(=O)N(CC)C(=O)C3N1C2c1ccccc1 (stereo unspecified)	.	.	.	.	.	.
C/C(CCN1CCCCc2nc(C)c(C)cc21)=N\OC[C@@H](C)[C@H](OCc1ccccc1)C(C)C	/	/	/	.[10 µM]	.	/
O=C(CSc1ccccc1)N1CCCC(Nc2ccccc2)C1 (stereo unspecified)	/	/	20µM	/	.	/
COc1ccc(NS(=O)(=O)c2cccc3cccnc23)cc1	.	13µM	.	.[10 µM]	.	.
SMILES	JMJD2E inh	HttQ103 aggreg	VDR inh	HTT ATP protect	FBPA coupling cs	GoLoco inh red
O=C(/C=C\c1ccc(O)c(O)c1)O[C@@H](Cc1ccc(O)c(O)c1)C(=O)O	4.5µM	/	.	.	.	10µM
CCCC1=[N+](CC(=O)c2ccccc2)CCn2c(C)ccc21	?	?	.	.	.	.
COC(=O)/C=C/C(C)=C/C=C/C(C)=C/C=C/C=C(C)/C=C/C=C(C)/C=C/C(=O)O	?	/	89µM	/	.	.
CN(C)c1ccc(NC2=C(Cl)C(=O)c3ccccc3C2=O)cc1	.	14µM	.	.[10 µM]	-43	.
Cc1ccc(N2C(=O)c3ccccc3C2C(=O)c2ccc(O)cc2O)cc1 (stereo unspecified)	20µM	.	.	.[10 µM]	.	.
CCCCOc1cc(NCc2ccccc2)c2ncn(C(C)C)c2c1	/	/	.	/	/	/
CCOC(=O)NNc1ccccc1	.	.[9.22 µM]	.	.[10 µM]	.	.
O=S(=O)(Nc1nnc(-c2ccccc2)s1)c1ccc(Cl)cc1	.	35µM	.	.	.	.
COc1ccc(S(=O)(=O)Nc2ccccn2)cc1C(=O)Nc1ccccc1	/	/	.	/	.	/
C=CCc1c(C)nc(C)nc1N/N=C/c1ccccc1O	3.2µM	?	.	.[10 µM]	.	.
COc1ccc(C2C(C#N)=C(N)OC(C(C)(C)C)=C2C#N)cc1OC (stereo unspecified)	?	?	.	.	-36.7	.
CCN(CC)c1ccc(/C=C2\SC(=O)N(C(C)C)C2=O)o1	.	.[9.22 µM]	32µM	.[10 µM]	.	.

Compound activity (PubChem BioAssay)
